D2 PAM-1 = Beta-Arrestin HTS for Positive Allosteric Modulators of the Human D2 Dopamine Receptor: Potentiators | D(2) dopamine receptor (Homo sapiens), P14416 | DiscoveRx D2 beta-arrestin cells, luminescence, 90 min; 100% = 57 uM dopamine signal | potentiation, % (test concentration not listed) | hit rate 0.23% among 360,000 | AID 624464, 2012; in the data active = potentiation above about 50%; inconclusive = mostly about 30% to 49%
Target sequence (P14416 whole entry, looked up): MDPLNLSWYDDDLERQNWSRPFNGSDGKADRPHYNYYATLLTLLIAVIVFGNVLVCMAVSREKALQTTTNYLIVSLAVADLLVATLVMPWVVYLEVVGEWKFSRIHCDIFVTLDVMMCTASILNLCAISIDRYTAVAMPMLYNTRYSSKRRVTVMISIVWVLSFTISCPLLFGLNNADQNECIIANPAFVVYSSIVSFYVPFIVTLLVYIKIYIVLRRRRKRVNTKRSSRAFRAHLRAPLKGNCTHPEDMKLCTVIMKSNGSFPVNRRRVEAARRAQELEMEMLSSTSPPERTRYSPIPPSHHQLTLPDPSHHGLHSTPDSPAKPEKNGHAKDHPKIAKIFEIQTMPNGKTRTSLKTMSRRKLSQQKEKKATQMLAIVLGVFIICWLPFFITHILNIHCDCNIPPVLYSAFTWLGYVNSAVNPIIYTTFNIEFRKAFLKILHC
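D2 cells co-treated with compound plus 50 nM dopamine (EC20) for 90 min at 37 deg C to detect potentiation. Beta-arrestin recruitment was read as enzyme-fragment luminescence after 1 h at ambient temperature. Full response was set by 57 uM dopamine.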
D2 antag = HTS Assay for Allosteric Antagonists of the Human D2 Dopamine Receptor: Primary Screen for Antagonists; D(2) dopamine receptor (Homo sapiens), P14416; HEK293 TREx D2 cells, calcium flux, dopamine EC80; inhibition, % at 10 µM; hit rate 2% among 340,000; in the data active = inhibition above about 30%; inactive = below that, where a call was filed; also: 0% is about no effect
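Inhibition of EC80 dopamine-driven calcium flux, recorded kinetically, defines activity here; cells are a tetracycline-induced HEK293 T-REx line expressing force-coupled D2.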
D2 ag-1 = HTS Assay for Allosteric Agonists of the Human D2 Dopamine Receptor: Primary Screen for Agonists; HEK293 T-REx D2 cells, calcium flux agonist mode; activation, % at 2 µM; D(2) dopamine receptor (Homo sapiens), P14416; hit rate 0.53% among 340,000;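 active = activation over 3 SD above normal in the single-dose calcium agonist read, cut at about 30% in these data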; also: 0% is about no effect
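Calcium-flux readout, 1 cycle/sec over 180 s following compound pin transfer, in inducible HEK293 Trex D2 cells (force-coupled); dopamine controls included. Positive calcium responses during this window marked compounds as potential agonists.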
D2 ag-2 = Beta-Arrestin HTS for Positive Allosteric Modulators of the Human D2 Dopamine Receptor: Agonists; DiscoveRx PathHunter D2 beta-arrestin, luminescence, 90 min; 100% = 57 uM dopamine signal; activation, % (concentration not given with the values); hit rate 0.084% among 360,000; AID 624465, 2012; in the data active = activation above about 40%; inconclusive = between about 15% and that limit
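Agonist mode: compounds alone added to overnight-plated D2 PathHunter cells for 90 min at 37 C, with 57 uM final dopamine (EC100) defining full response. Beta-arrestin recruitment detected by chemiluminescent reagent, read after 1 h at ambient temperature.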
D2 PAM-2 = HTS Assay for Positive Allosteric Modulators of the Human D2 Dopamine Receptor: Primary Screen for Potentiators | potentiation, % at 10 µM | AID 485347, 2010 | HEK293 T-REx D2, calcium flux, EC20 dopamine potentiation | D(2) dopamine receptor (Homo sapiens), P14416 | hit rate 0.34% among 340,000;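 active = potentiation over 3 SD above the plate norm, cut at about 30% in these data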; also: 0% is about no effect
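Calcium flux readout, no-wash dye, 1 read/s. Inducible HEK293 Trex D2 line, overnight 30 C. Compound alone 180 s (agonist flags), then EC20 dopamine, another 180 s to score potentiation.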
* marks the source's active call; other numbers are inactive results. Sampled rows, rich in hits. Any-hit rate of the full collection: about 2.4%.

How did CC(C)c1ccc(NC(=O)CSc2n[nH]c(=O)n2-c2cccnc2)cc1 do in these assays?
D2 PAM-1: -3; D2 antag: 31*; D2 ag-1: 0; D2 ag-2: 2; D2 PAM-2: 5

Results for Cc1ccc([N+](=O)[O-])c(NC(=O)COC(=O)C2CC3CCCC(C2)C3=O)c1C (stereo not given) ?
D2 PAM-1: -11; D2 antag: 36*; D2 ag-1: 0; D2 ag-2: -1; D2 PAM-2: -4

How did O=S1(=O)CCC(NC(=S)Nc2ccc3ccccc3c2)C1 (stereo not given) do in these assays?
D2 PAM-1: -8; D2 antag: 9; D2 ag-1: -1; D2 ag-2: 0; D2 PAM-2: -3

Results for COc1cc(CC(NC(C)=O)C(=O)NC2CCN(C(=O)C3CC3)CC2)cc(OC)c1 (stereo not given) ?
D2 PAM-1: -11; D2 antag: 33*; D2 ag-1: 0; D2 ag-2: -5; D2 PAM-2: 7

Results for NC(=O)CC(NC(=O)Cc1cccc2ccccc12)c1ccc(NC2CCN(Cc3ccccc3)CC2)c([N+](=O)[O-])c1 (stereo not given) ?
D2 PAM-1: -15; D2 antag: 32*; D2 ag-1: 0; D2 ag-2: -3; D2 PAM-2: -3

How did CC(=O)NC12CC3CC(C1)CC(C(=O)N1CCN(S(=O)(=O)c4ccccc4[N+](=O)[O-])CC1)(C3)C2 do in these assays?
D2 PAM-1: -2; D2 antag: 45*; D2 ag-1: 0; D2 ag-2: -1; D2 PAM-2: -15

What do the screens show for `c1ccc(CN2CCN(c3nc4ccccc4n4cnnc34)CC2)cc1`?
D2 PAM-1: -5; D2 antag: 68*; D2 ag-1: 1; D2 ag-2: -5; D2 PAM-2: -32

What do the screens show for `CCOC(=O)/C(=C/C=C1\Sc2cc(C)c(C)cc2N1CC)C(C)=O`?
D2 PAM-1: -12; D2 antag: 29; D2 ag-1: 84*; D2 ag-2: 6; D2 PAM-2: 31*

What do the screens show for `Cc1cc(NC(=O)NC(=O)c2cccc(OC(F)(F)C(F)F)c2)n[nH]1`?
D2 PAM-1: -7; D2 antag: -2; D2 ag-1: 1; D2 ag-2: -5; D2 PAM-2: -5

Results for COc1cc(/C=N/NC(=O)c2ccc(N(C)S(=O)(=O)c3ccccc3)cc2)cc(OC)c1OC ?
D2 PAM-1: -4; D2 antag: -3; D2 ag-1: 0; D2 ag-2: 2; D2 PAM-2: -3

How did COc1ccc(NC(=O)CSc2oc(-c3ccc(F)cc3)nc2S(=O)(=O)c2ccc(C)cc2)c(OC)c1 do in these assays?
D2 ag-1: 0; D2 PAM-2: -2

What do the screens show for `O=C(c1cccs1)N1CCCc2cc(NS(=O)(=O)c3ccc(Br)cc3)ccc21`?
D2 ag-1: 1; D2 PAM-2: -3

How did O=C(Nc1ccccc1)OCCN1CCN(Cc2ccccc2)CCC1=O do in these assays?
D2 PAM-1: -6; D2 antag: 4; D2 ag-1: -1; D2 ag-2: -6; D2 PAM-2: -4

What do the screens show for `Cc1ccc(/C=C/c2onc(C)c2S(=O)(=O)N2CCC(C(=O)Nc3cccc(C#N)c3)CC2)cc1`?
D2 ag-1: 2; D2 PAM-2: -12

What do the screens show for `Cc1cc(C)cc(OC(=O)c2snnc2C)c1`?
D2 ag-1: -1; D2 PAM-2: 9

What do the screens show for `Cc1c(CNCCCc2ccccc2)c(C(=O)O)c(C)n1Cc1cccc(Cl)c1`?
D2 ag-1: 0; D2 PAM-2: 1

What do the screens show for `COc1ccccc1CN1C(=O)[C@@H]2C(CCC(N)=O)NC3(C(=O)Nc4c3ccc(Cl)c4C)[C@@H]2C1=O` (stereo not given in full)?
D2 PAM-1: 0; D2 antag: -3; D2 ag-1: 0; D2 ag-2: -1; D2 PAM-2: 32*

How did COCc1ccc(CN2CCC(C(=O)Nc3cccc(-c4cscn4)c3)CC2)o1 do in these assays?
D2 PAM-1: -42; D2 antag: 32*; D2 ag-1: 0; D2 ag-2: -3; D2 PAM-2: -22

Results for Clc1ccc(OCCCCN2CCc3ccccc3C2)cc1 ?
D2 PAM-1: -8; D2 antag: 91*; D2 ag-1: 0; D2 ag-2: -4; D2 PAM-2: -37

Results for COc1ccc(C(C)=O)cc1COC(=O)CSCC(=O)Nc1ccc(C)cc1 ?
D2 PAM-1: -31; D2 antag: 30*; D2 ag-1: -1; D2 ag-2: -4; D2 PAM-2: -27

Assay outcomes deposited in PubChem by National Center for Advancing Translational Sciences (NCATS).
